For eight molecules, growth results are on record in PubChem BioAssay (NCI).

Each structure is given as a SMILES string. The panel holds about 83,000 compounds, 20% with a hit somewhere; the sample as a whole holds those more often.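 Interpretation: 100, growth as untreated; towards 0, rising growth inhibition; 0, no net growth; 0 to -100, cell death. Compounds scoring below 10 were considered active.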 Unmarked numbers belong to inactive results. The source made the active and inactive calls.

Assay in all cases: NCI-60 one-dose screen, 48 h (100 = growth as untreated, 0 = no growth, -100 = all killed)
Holding throughout (conditions): 10 µM unless noted

Experiment [1] deals with SR leukemia.
The subject of experiment [2] is RPMI-8226 leukemia.
The test system of experiment [3] is OVCAR-8 ovarian.
Experiment [4] relates to OVCAR-5 ovarian.
Experiment [5] concerns OVCAR-4 ovarian.
Experiment [6] concerns SK-OV-3 ovarian.
Experiment [7] deals with IGROV1 ovarian.
Experiment [8] relates to OVCAR-3 ovarian.
For experiment [9], the system named is HS 578T breast.
The subject of experiment [10] is NCI/ADR-RES ovarian.
Experiment [11] has as its system T-47D breast.
The subject of experiment [12] is BT-549 breast.
For experiment [13], the system named is MDA-MB-435 melanoma.
For experiment [14], the system named is SW-620 colon.
Experiment [15] relates to MCF7 breast.
The test system of experiment [16] is HCT-116 colon.
Experiment [17] relates to HCC-2998 colon.
Experiment [18] deals with KM12 colon.

Regarding `N#C/C(=C\c1ccccn1)c1nc2cc(Cl)ccc2s1`, the growth is 40.3% in experiment [1]; 59.3% in [2]; 73.1% in experiment [3]; 96.8% in experiment [4]; 71.5% in [5]; 62.9% in experiment [6]. Also, the growth in experiment [7] was 42%; in experiment [8], 75.4%; in [9], 53.7%; in experiment [10] it was 77%; in experiment [11] it was 27.7%; in [12], 33.3%. The growth is 74.7% in [13]; 77.5% in experiment [14]; 37.1% in experiment [15]; 55% in [16]; 92.7% in experiment [17]; 96.2% in [18].

Take `CN1C(N2CCN(S(=O)(=O)c3ccccc3)CC2)=NS(=O)(=O)c2ccccc21`: the growth in experiment [1] was 32.2%; in experiment [2], 98.4%; in experiment [3] it was 80%; in [4], 97.9%; in [5], 111%; in experiment [6], 109%. The growth is -25.4% (active) in experiment [7]; 101% in [8]; 82.5% in [9]; 99.7% in [10]; 101% in experiment [11]; 119% in experiment [12]. Also, the growth in experiment [13] is 109%; in experiment [14], 123%; in experiment [15] it was 91.1%; in experiment [16], 109%; in [17] it was 101%; in experiment [18], 91.5%.

`CCOC(=O)CCN(CC(C)C)C(=S)Nc1ccccc1`: the growth in experiment [1] was 97.1%; in experiment [2] it was 115%; in experiment [3], 102%; in experiment [4], 100%; in [5], 112%; in experiment [6], 130%. Moreover, the growth is 102% in [7]; 124% in [8]; 117% in experiment [9]; 105% in experiment [10]; 105% in experiment [11]; 106% in experiment [12]. Besides, the growth is 102% in [13]; 107% in experiment [14]; 98.8% in experiment [15]; 95.9% in experiment [16]; 108% in experiment [17]; 104% in [18].

Consider `N#CC1=C(N)Oc2c(cnn2-c2ccc([N+](=O)[O-])cc2[N+](=O)[O-])C1c1ccccc1` (centres undefined), for which the growth was 98.2% in experiment [1]; 92.5% in experiment [2]; 101% in experiment [3]; 99.1% in [4]; 109% in experiment [5]; 112% in experiment [6]. In addition, the growth in experiment [7] was 100%; in experiment [8] it was 112%; in experiment [9] it was 89%; in [10], 101%; in [11], 98%; in [12], 107%. Moreover, the growth in experiment [13] is 101%; in [14], 96.2%; in experiment [15], 97%; in experiment [16], 100%; in experiment [17], 101%; in experiment [18] it was 101%.

For `COc1ccc(/C=C(\C#N)n2nc3cccc(F)c3n2)cc1`, the growth is 82.4% in experiment [1]; 102% in experiment [2]; 100% in experiment [3]; 108% in [4]; 101% in experiment [5]; 108% in experiment [6]. For the same molecule, the growth is 96.8% in experiment [7]; 109% in [8]; 104% in experiment [9]; 104% in experiment [10]; 90.5% in experiment [11]; 109% in experiment [12]. For the same molecule, the growth in experiment [13] is 77.4%; in [14] it was 103%; in experiment [15], 89.5%; in experiment [16], 101%; in experiment [17], 107%; in experiment [18] it was 93.7%.

In the case of `Cc1cnc(C(=O)Nc2nc3ccc(S(=O)(=O)Nc4ccc(C5(C(F)(F)F)CC5)cc4)cc3[nH]2)cn1`, the growth in experiment [1] is 18.9%; in experiment [2], 6.96% (active); in [3], 25.8%; in experiment [4] it was 38.8%; in experiment [5], 32.9%; in experiment [6] it was 36.9%. For the same molecule, the growth is 31.4% in experiment [7]; -19.3% (active) in experiment [8]; 8.52% (active) in [9]; 15.8% in [10]; 21.6% in [11]; 40.6% in experiment [12]. Moreover, the growth in experiment [13] was -77.5% (active); in experiment [14] it was 15%; in [15], 17.4%; in experiment [16], 19.5%; in experiment [17], 42.4%; in experiment [18] it was 16%.

For `CC(C)(C)CC(C)(C)n1nnnc1C(NC12CC3CC(CC(C3)C1)C2)c1ccccc1` (centres undefined), the growth is 80.3% in experiment [1]; 68.8% in experiment [2]; 96% in experiment [3]; 103% in experiment [4]; 88.4% in [5]; 120% in experiment [6]. Besides, the growth in experiment [7] is 87.1%; in [8] it was 98.1%; in experiment [9], 99.9%; in experiment [10], 86.1%; in [11], 73.5%; in [12], 93.2%. In addition, the growth in experiment [13] is 98.3%; in [14] it was 98.9%; in experiment [15], 88.9%; in experiment [16], 66.8%; in [17], 104%; in [18] it was 101%.

On to `CCOC(=O)[C@@H]1CCCN(S(=O)(=O)c2ccc(S(=O)(=O)N(CC)CC)c(F)c2)C1`, for which the growth is 60.1% in experiment [1]; 61% in [2]; 77.8% in experiment [3]; 95.5% in experiment [4]; 75.5% in experiment [5]; 82.4% in [6]. Moreover, the growth in experiment [7] was 93.5%; in [8], 88%; in [9] it was 93.5%; in experiment [10], 47.2%; in experiment [11], 53.3%; in experiment [12], 58.5%. The growth in experiment [13] was 75.6%; in experiment [14], 86.6%; in experiment [15] it was 61.8%; in experiment [16], 42%; in experiment [17], 92.5%; in experiment [18] it was 81.9%.
